Screening results (PubChem)
Hits are enriched below; roughly 8% of the tested compounds scored in any of these assays.
Marburg entry inh: Marburg virus entry inhibition | 300,000 compounds, 1.8% hits | Marburg virus pseudotyped entry inhibition, cell reporter | AID 540276 | Potency, µM (series often up to 37.8 µM), inactives show top-dose activity change, negative = inhibition, usual class: inhibitors; calls by dose curve; tested in HEK293 cells; further: potency means the concentration at half of the fitted maximal effect; on the % scale 0 is the no-effect control and ±100 the full control effect
LASV entry inh: inhibitors of Lassa virus binding or cell entry; AID 540256; Lassa virus pseudotype entry inhibition, cell reporter; Potency, µM (doses to about 37.9 µM), without a hit: top-dose activity change, negative = inhibition, most hits filed as inhibitors; 300,000 compounds, 1.2% hits; calls by dose curve; tested in HEK293 cells; further: potency means the concentration at half of the fitted maximal effect; on the % scale 0 is the no-effect control and ±100 the full control effect; nearly all actives have a fitted effect of over 50% in size
SARS PLpro yeast: blocks SARS-CoV papain-like protease in a yeast assay; S. cerevisiae expressing SARS-CoV PLpro, growth rescue; Potency, µM (highest dose often 32.9 µM), for inactives: top-dose activity, positive = growth rescue, hits mostly activators; 330,000 compounds, 0.19% hits; AID 485353; calls by dose curve; further: potency means the concentration at half of the fitted maximal effect; 0% is about no effect; nearly all actives have a fitted effect of over 55% in size
FMDV inh: blocks foot and mouth disease virus; FMDV antiviral cell-based qHTS; 410,000 compounds, 1.2% hits; Potency, µM (top dose mostly 57.9 µM), without a hit: at the top dose activity change, negative = inhibition, usual class: inhibitors; calls by dose curve; tested in HEK293T cells; further: read-out not given here; potency means the concentration at half of the fitted maximal effect; on the % scale 0 is the no-effect control and ±100 the full control effect; nearly all actives have a fitted effect of over 45% in size
HCMV inh: human cytomegalovirus inhibition; HFF cells, HCMV-luciferase reporter, 72 h; stronger effect = lower value; activity change, negative = inhibition, % at 57.5 µM; 410,000 compounds, 4.5% hits; in the data active means activity change below about -60%; inconclusive means no clear call, values can overlap the other calls; inactive means above about -39%; further: on the % scale 0 is the no-effect control and ±100 the full control effect
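Compounds were evaluated in HFFs infected with an HCMV luciferase reporter virus (MOI 1 PFU/cell). Luciferase in lysates collected 72 h post infection served as the replication measure.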
HCV inh: inhibitors of hepatitis C virus infection; AID 651820; 340,000 compounds, 3.4% hits; Potency, µM (doses to about 41.8 µM), for inactives: top-dose activity change, negative = inhibition, most hits filed as inhibitors; Huh7.5.1 HCVcc-Cre infection, luciferase reporter, 44 h; active means well fitted inhibition curve with a large enough effect; inconclusive means small, poorly fitted or top-dose-only effect, or another doubt; inactive means no such curve, though single readings can be large or run the other way; further: potency means the concentration at half of the fitted maximal effect; on the % scale 0 is the no-effect control and ±100 the full control effect
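Cells (1,000/well) were plated 4 h before compound, then infected with HCVcc-Cre virus (~0.5 moi). After 44 h further culture, infection was read as luciferase luminescence following a 15 min substrate incubation at room temperature.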
The depositor's hits bear a star; ? = inconclusive; / = no result shown; [ ] = another dose, or the depositor's remark.

SMILES	Marburg entry inh	LASV entry inh	SARS PLpro yeast	FMDV inh	HCMV inh	HCV inh
NNc1ccc2c(C(F)(F)F)cc(C(F)(F)F)nc2n1	-24%[46.1 µM]	0%[46.1 µM]	1%	-5%	-24	?
O=S(=O)(Nc1ccc2c(c1)OCO2)c1cccs1	13%	18%	-2%	55%	4	?
CCCC/C(O)=C1\C(=O)CC(C)(C)CC1=Nc1ccccc1OC	?	3%	-6%	-21%	-1	?
CC(Sc1nnc2c(n1)[nH]c1ccccc12)C(=O)NC1CCCCC1 (stereo not given)	4.5µM*	?	1%	?	-30	5.6µM*
CN1CCN(c2oc(/C=C/c3ccc(F)cc3)nc2C#N)CC1	3%[46.1 µM]	?	/	-12%	-16	/
Oc1ccc(COCc2ccc(F)cc2)c2cccnc12	/	/	1%	/	/	/
Nc1nonc1-n1nnc(C(=O)N/N=C/c2cc(Br)ccc2O)c1CNc1ccccc1	?	?	?	-20%	-93*	10µM*
COC(=O)N[C@@H](C=Cc1ccccc1)C[N+](=O)[O-]	7%[14.2 µM]	/	/	/	/	/
COc1ccc(C2c3c(n(C)c4ccccc34)C(=O)N2CC(=O)Nc2cccc(Cl)c2)cc1 (stereo not given)	/	0%[46.1 µM]	/	-13%	0	/
CC(C)(CO)Nc1nc(Nc2ccccc2)nc(Nc2ccccc2)n1	-17%	0%	3%	-23%	-11	10µM*
COc1cccc(CNc2ccc(N3CCCCC3)cc2)c1OC	?	?	-7%	23%	?	-12%
CN(C)c1ccc(Nc2nc3ccccc3n3nnnc23)cc1	-25%[46.1 µM]	-3%[46.1 µM]	/	?	-62*	/
CC(C)(C)OC(=O)N1CCC(c2c(C(=O)NCCCN3CCc4ccccc4C3)cnn2-c2ccccc2)CC1	/	?	/	-5%	0	/
O=C(CCCN1C(=O)/C(=C/c2ccccc2Cl)SC1=S)NNC(=O)c1ccccc1Cl	6.3µM*	?	-20%	?	-88*	12%
CC(=O)OC1CCC2(C)C(CCC3C4CC=C(C(C)=O)C4(C)OC(=O)CC32)C1 (stereo not given)	/	/	/	13µM*	-76*	/
COc1ccccc1NC(=O)CSc1ccc(-c2sc(C)nc2C)nn1	/	0%[46.1 µM]	/	?	43	/
COc1cc(/C=N/O)ccc1OCc1ccccc1Cl	?	?	-2%	28%	5	18%
CC(C)=CCC/C(C)=C/CO/N=C1/C[C@@H](O)[C@@H](O)[C@@H]2[C@@H]3C(=O)N(C[C@@H]4CCCO4)C(=O)[C@H]3CC[C@H]12	-5%[14.2 µM]	/	/	/	/	/
O=C(CN1CCN(Cc2ccc(Cl)cc2)C1=O)NCCCN1CCOCC1	/	/	3%	-24%	28	15%
CC(=O)Nc1ccc(Oc2sc(C(=O)c3ccccc3)c(N)c2C#N)cc1	?	0.89µM*	2%	?	-88*	?
Cc1c(NC(=O)/C(=C/c2cccs2)c2cccs2)c(=O)n(-c2ccccc2)n1C	9%	-5%	5%	-8%	-102*	12%
CCC(C)(C)NC(=O)C(c1ccc(F)cc1)N(Cc1ccc(OC)cc1)C(=O)c1cnccn1 (stereo not given)	1%[46.1 µM]	-3%	1%	64%	-66*	4%
COc1ccccc1/C=C/c1nc(C#N)c(NCC(C)C)o1	-41%[46.1 µM]	?	/	-4%	-70*	/
O=C(CN1CCN(c2ccccc2)CC1)Nc1ccc(OCc2ccccc2)cc1	?	?	-6%	0%	/	11µM*
Cc1cc(C)nc(SCC(=O)NC2=NN=C(c3ccc(Br)cc3)CS2)n1	0%	-12%	-7%	?	-92*	?
SMILES	Marburg entry inh	LASV entry inh	SARS PLpro yeast	FMDV inh	HCMV inh	HCV inh
O=C(NCCN1CCN(c2ccccc2Cl)CC1)Nc1ccccc1	5%	?	1%	-5%	45	0%
Cc1cc(C(=O)C(=O)Nc2nncs2)c(C)n1-c1ccc(Cl)cc1	?	?	/	24%	16	/
O=C(NCCCN1CCOCC1)c1ccc(CSc2ccc(Cl)cc2)cc1	?	-27%	-4%	-14%	-70*	?
COc1ccc(N/C(N)=N/c2nc(C)cc(C)n2)c(OC)c1	-6%[46.1 µM]	-7%	0%	?	-67*	?
O=C(Cc1cccc2ccccc12)NC(NC(=S)Nc1ccccc1Cl)C(Cl)(Cl)Cl (stereo not given)	5.6µM*	?	19%	-20%	-39	?
CC(=O)N1c2ccccc2[C@H](C)[C@H]1C	/	/	-2%	10%	28	4%
CCOC(=O)Cn1c(=N)n(CCOc2ccc(OC)cc2)c2ccccc21	?	-11%[46.1 µM]	20%	-7%	2	-3%
CN(C)CCNC(=O)C1CC(=O)N(c2ccc(F)c(Cl)c2)C1 (stereo not given)	18%	24%	12%	9%	39	?
CC(C)(C)OC(=O)CNC(=O)c1nc[nH]c1C(=O)NCc1ccc(CNC(=O)OC(C)(C)C)cc1	/	/	4%	?	46	?
CSc1ccc(NC(=O)CSc2nc3[nH]c(=O)cc(O)c3s2)cc1	/	/	15%	-6%	-15	24%
COc1ccc(C(=O)Nc2ccnn2C2CCN(Cc3ccc4nonc4c3)CC2)cc1	/	/	-3%	-24%	-94*	-29%
Cc1cccc(NC(c2nnc(-c3ccccc3)o2)c2ccc(F)cc2Cl)c1C (stereo not given)	/	-25%[46.1 µM]	/	-11%	5	/
O=C1CN(C(=O)CSc2nc3cc(Cl)ccc3c(=O)n2Cc2ccccc2)c2ccccc2N1	?	?	7%	-29%	?	11µM*
CN(C)c1ccc(C(=O)c2ccc(N(C)C)c3ccccc23)cc1	?	0.25µM*	-10%	42%	-80*	11µM*
Cc1ccc(S(=O)(=O)n2nc(-n3c(C)ccc3C)c3c(F)cccc32)c2ccccc12	11µM*	-20%[46.1 µM]	2%	-13%	16	8%
CCCCn1c2nc3ccccc3nc2c2c(=O)n(CC(C)C)cnc21	/	/	/	-5%	-62*	-12%
O=C(Nc1nc2ccccc2[nH]1)C1CC1	-18%	22%	5%	67%	-2	?
CCCCSc1nnc2c(n1)OC(c1ccc(Br)s1)N(C(C)=O)c1ccccc1-2 (stereo not given)	-14%[46.1 µM]	2%[46.1 µM]	/	-23%	-2	/
COc1ncc2nc(-c3cccs3)c(=O)n(C)c2n1	/	/	/	7%	/	/
O=C1CC(c2cccnc2)=NN1c1ccc(Cl)cc1Cl	6%[46.1 µM]	-22%	5%	3%	-100*	-1%
CC1=C(C(=O)OC2CCCC2)C(c2ccccc2C(F)(F)F)CC(=O)N1 (stereo not given)	?	12%[46.1 µM]	/	?	?	/
CC(C)[C@H](N)c1cn([C@@H](CO)C(=O)N2CCNCC2)nn1	/	/	-3%	-14%	9	15%
